Source: PubChem BioAssay (National Center for Advancing Translational Sciences (NCATS))
This is a sample that favours compounds with a hit; in the whole collection about 12% have one here.
Sm TGR block – inhibitors of Schistosoma mansoni thioredoxin glutathione reductase. Q962Y6. purified TGR, DTNB reduction, TNB absorbance 405 nm. Potency, µM (titrated, usually from 114 µM), for inactives: top-dose activity change, negative = inhibition, most hits filed as inhibitors. actives 3% (n = 360,000); also: % is scaled to controls: 0 for no effect and ±100 for the full control effect; nearly all actives have a fitted effect of over 60% in size
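Kinetic colorimetric format: TGR-catalysed, NADPH-driven DTNB reduction monitored via TNB absorbance. Enzyme dispensed at 20 nM; compound exposure 15 min at room temperature before reaction start.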
AmpC inh no detg – AmpC beta-lactamase inhibition without detergent; P00811; AmpC nitrocefin hydrolysis, absorbance 480 nm, 0.0001% Triton; Potency, µM (highest dose often 57.1 µM), inactives show at the highest dose activity change, negative = inhibition, usual class: inhibitors; actives 0.52% (n = 330,000); AID 485341;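 also: plate controls were no compound for no effect and no enzyme for full effect; nearly all actives have a fitted effect of over 20% in size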
Target sequence (P00811 whole entry, looked up): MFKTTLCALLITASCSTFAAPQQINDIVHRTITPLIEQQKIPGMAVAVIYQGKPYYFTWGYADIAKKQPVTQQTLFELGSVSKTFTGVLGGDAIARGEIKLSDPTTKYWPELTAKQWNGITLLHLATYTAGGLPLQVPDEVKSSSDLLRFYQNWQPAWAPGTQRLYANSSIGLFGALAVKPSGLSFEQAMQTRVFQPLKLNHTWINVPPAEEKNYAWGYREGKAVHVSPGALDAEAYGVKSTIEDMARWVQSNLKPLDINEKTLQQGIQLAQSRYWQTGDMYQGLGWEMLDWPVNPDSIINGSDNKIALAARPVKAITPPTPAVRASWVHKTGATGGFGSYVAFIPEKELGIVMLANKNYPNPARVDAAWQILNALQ
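20 mM phosphate pH 7.0 + 0.01% (detergent screen) or 0.0001% Triton X-100; 5.3 nM AmpC reagent; cpd preinc 15 min RT; nitrocefin (800 uM stock) to start; A480 q20 s × 4 min; Activity was normalised to no-enzyme and no-compound control wells.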
AmpC detergent – blocks E. coli AmpC beta-lactamase in detergent assay; P00811; AmpC hydrolysis of nitrocefin, absorbance 480 nm, 0.01% Triton; Potency, µM (series often up to 114 µM), for the others: at the top dose activity change, negative = inhibition, usual class: inhibitors; actives 0.041% (n = 370,000);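 also: 0% = no-compound wells and -100% = no-enzyme wells; nearly all actives have a fitted effect of over 25% in size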
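20 mM phosphate pH 7.0 + 0.01% (detergent screen) or 0.0001% Triton X-100; 5.3 nM AmpC reagent; cpd preinc 15 min RT; nitrocefin (800 uM stock) to start; A480 q20 s × 4 min; Activity was normalised to no-enzyme and no-compound control wells.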
Pf growth 96h – P. falciparum growth inhibition at 96 hour, primary screen for plastid delayed-death inhibitors | Potency, µM (highest dose often 28.7 µM), without a hit: at the top dose activity change, negative = inhibition, most hits filed as inhibitors | P. falciparum luciferase reporter growth, 96 h | actives 6.9% (n = 320,000); also: % is scaled to controls: 0 for no effect and ±100 for the full control effect
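P. falciparum expressing integrated firefly luciferase, in erythrocytes at 2% hematocrit, 0.05% parasitemia, incubated with compounds 96 h at 37 C, 5% CO2. Growth inhibition read as loss of luminescence; two-generation exposure targets delayed-death apicoplast inhibitors.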
SARS PLP yeast – inhibitors of SARS-CoV papain-like protease in yeast | S. cerevisiae expressing SARS-CoV PLpro, growth rescue | actives 0.19% (n = 330,000) | Potency, µM (titrated, usually from 32.9 µM), without a hit: at the highest dose activity, positive = growth rescue, actives largely listed as activators | AID 485353; calls by dose curve; also: 0% is about no effect; nearly all actives have a fitted effect of over 55% in size
Pf growth 48h – P. falciparum growth inhibition at 48 hours (one generation) | actives 5.9% (n = 310,000) | P. falciparum luciferase growth in erythrocytes, 48 h | AID 504832 | Potency, µM (highest dose often 28.7 µM), for inactives: top-dose activity change, negative = inhibition, hits mostly inhibitors; also: % is scaled to controls: 0 for no effect and ±100 for the full control effect
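Growth was read as firefly luciferase luminescence after a 48 h, 37 C, 5% CO2 exposure of compounds to reporter-bearing P. falciparum cultures (0.1% parasitemia, 2% hematocrit final) in Albumax-supplemented RPMI 1640.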
* marks the source's active call; other numbers are inactive results; ? = inconclusive; / = no result shown; [ ] = remark or other dose. Unless noted, calls follow the shape of the dose curve; as a rule, active = well fitted curve in the direction sought with a large enough effect; inconclusive = small, poorly fitted or top-dose-only effect, or another doubt; inactive = no such curve, though single readings can be large; an effect the other way counts as inactive or inconclusive. Potency is read from the fitted curve at half-maximal effect.

SMILES	Sm TGR block	AmpC inh no detg	AmpC detergent	Pf growth 96h	SARS PLP yeast	Pf growth 48h
CCOC(=O)C(C)n1nc(C)c2sc3ccccc3c2c1=O (centres undefined)	39.8µM*	3.2%	0.2%	20.1%	9.5%	-33.7%
CCOC(=O)N/N=C/c1cc(C)n(-c2ccccc2)c1C	-16.0%	-12.4%	0.2%	?	14.3%	?
COc1cc2c(cc1NC(=O)C(C)OC(=O)c1ccc(S(=O)(=O)Nc3ccccc3Cl)cc1)oc1ccccc12 (centres undefined)	10.9%	-46.8%	-7.1%	5.22µM*	-0.8%	?
Cc1cccn2c(=O)c3cc(C#N)c(=NC(=O)c4ccncc4)n(CCCOC(C)C)c3nc12	?	-5.0%	-8.7%	6.57µM*	-1.9%	4.15µM*
CC(=O)Nc1ccc2c(c1)CC1(C(=O)N(C)C(=O)N(C)C1=O)C1CCCN21 (centres undefined)	44.7µM*	23.6%	-0.7%	19.6%	-11.8%	/
OC(CNCc1cccc(Cl)c1)c1ccccc1 (centres undefined)	3.1%	-19.7%	-13.7%	8.4%	1.3%	2.08µM*
C/C(CCC12CC3CC(CC(C3)C1)C2)=N\NC(N)=S	-7.9%	-37.1%	-14.2%	?	?	/
CC(C)OC(=O)c1cn(-c2ccccc2)nc1-c1ccco1	5.01µM*	-19.8%	1.1%	-3.5%	-6.8%	10.4µM*
O=C1C(=Cc2ccco2)C(=O)c2ccccc21	-33.0%	-28.7%	?	16.5µM*	-19.8%	3.4%
Oc1cccc(C(O)CNCc2ccc(-c3ccccc3)cc2)c1 (centres undefined)	9.1%	-20.0%	-5.2%	4.9%	-0.9%	-27.9%
Cc1cc([N+](=O)[O-])nn1CC(=O)N1CCN(Cc2ccccc2)CC1	1.2%	-1.9%	-3.2%	10.4µM*	6.1%	?
O=C(CCc1ccccc1)NNC(=O)COc1ccccc1Cl	2.4%	-24.7%	-0.2%	3.6%	0.3%	?
O=C1C(Cl)=C(N2CCCCCC2)C(=O)N1c1ccccc1Cl	3.0%	-40.1%	2.1%	10.2%	-2.9%	8.8%
CCCN(CCC)CCNC(=O)Cn1ncc2c([nH]c3ccc(C)cc32)c1=O	25.8%	/	16.7%	/	/	/
O=C(N/N=C/c1cccc([N+](=O)[O-])c1)c1cccc2cc[nH]c12	4.9%	-30.5%	-0.8%	-0.9%	-4.2%	47.6%
Cc1cc(O)c2c(CN3CCN(Cc4ccccc4)CC3)cc(=O)oc2c1	-31.6%	67.0%	2.3%	8.28µM*	-0.9%	?
CCOC(=O)C1CCN(S(=O)(=O)c2ccc3c(c2)CC(=O)N3C)CC1	-21.6%	40.1%	-5.1%	-5.5%	2.9%	2.08µM*
COc1ccc(NS(=O)(=O)c2cc(NC(=O)c3cccc(OCc4c(C)noc4C)c3)ccc2OC)cc1	0.2%	-11.5%	-8.4%	6.57µM*	-15.0%	9.28µM*
COCCNC(=O)/C(C#N)=C/C=C/c1ccccc1	?	-19.8%	-7.7%	?	0.6%	13.1µM*
COc1cc(OC)c(C(=O)Nc2ccc(S(=O)(=O)N3CCCCC3)cc2)cc1OC	-9.5%	52.9%	-6.2%	14.7µM*	-9.0%	?
CCOC(=O)C1(Cc2cccc(Cl)c2)CCCN(C(=O)C2CC2)C1 (centres undefined)	-3.3%	47.3%	-0.8%	-10.8%	0.4%	-3.5%
CCn1c(SCC(=O)Nc2nc(-c3ccc(C)cc3)cs2)nnc1-c1ccccc1	-12.5%	-23.2%	-9.3%	/	-3.2%	/
Cc1ccccc1NC(=O)/C(=C/c1ccccc1)c1ccccc1	12.5%	-31.4%	4.2%	-2.5%	-20.9%	?
Cc1ccc(N(CC(=O)NC(C)(C)C)C(=O)CS(=O)CC(=O)Nc2ccc(F)cc2)cc1 (centres undefined)	?	111.3%	-6.8%	41.4%	0.5%	11.6%
O=C(Nc1ccc(Br)cc1F)N1CCC2(CC1)Oc1ccccc1C(=O)N2Cc1ccccc1F	6.0%	/	22.7%	/	/	/
SMILES	Sm TGR block	AmpC inh no detg	AmpC detergent	Pf growth 96h	SARS PLP yeast	Pf growth 48h
CCCCN(CC)CCNC(=O)C1CCN(c2nnc(C)c3c(C)n(-c4ccc(C)cc4)nc23)CC1	-10.2%	/	11.5%	/	/	/
O=[N+]([O-])c1cccc(-c2n[nH]c(=S)n2-c2ccc(Br)cc2)c1	0.794µM*	-46.7%	-4.8%	0.4%	0.4%	-0.2%
CCn1nc2cc(C(=O)NCC34CC5CC(CC(C5)C3)C4)ccc2c1OC	2.0%	17.9%	8.3%	23.1%	4.1%	11.7µM*
COc1ccc(Cl)cc1NC(=O)c1cc(-c2cc(C)ccc2O)n[nH]1	-3.3%	-3.1%	-5.8%	2.33µM*	-0.4%	1.85µM*
CC(C)(CNC(=O)C1c2ccccc2-c2ccccc21)N1CCOCC1	-0.2%	9.2%	-10.7%	-12.8%	1.5%	?
CC(=O)OCC1=C(C(=O)O)N2C(=O)[C@@H](NC(=O)CSc3ccncc3)[C@H]2SC1	44.7µM*	-20.5%	-3.8%	45.0%	/	?
O=C(CN1CCc2cc3c(cc2C1)OCCCO3)Nc1ccc(S(=O)(=O)N2CCCC2)cc1	-1.1%	-6.5%	-6.8%	13.1µM*	9.8%	?
Cc1cc(C)c(C)c(S(=O)(=O)Nc2ccccc2C(=O)NCCCN2CCOCC2)c1C	10.0%	211.8%	3.0%	-9.5%	0.5%	?
Cc1sc2ncnc(NCCCN3CCCC3=O)c2c1C	6.4%	-0.4%[11.4 µM]	-6.7%	-11.2%	-0.7%	19.4%
CC(C)C1N=C(c2ccc3c(c2)OCO3)CC(c2ccccc2O)N1 (centres undefined)	-29.9%	-43.4%	-13.5%	/	-28.1%	?
O=C(Cc1cccs1)NC1CCCC1	47.0%	-13.7%	2.5%	16.2%	1.3%	35.5%
CC(=O)NC(Cc1ccccc1)C(=O)N1CCN(C(=O)c2cccs2)CC1 (centres undefined)	0.3%	-6.3%	?	/	1.6%	0.1%
CCOc1ccc2c3c1O[C@H]1[C@@H](O)C=C[C@H]4[C@@H](C2)N(C)CC[C@@]341	/	/	/	?	/	-17.7%
COc1cccc(C(=O)Nc2c(C(=O)N3CCN(c4ccc(F)cc4)CC3)oc3ccccc23)c1	-8.8%	/	-1.8%	/	/	/
C(/C=C/c1ccco1)=N/N1CCN(c2ccccc2)CC1	?	-20.0%	4.0%	152.7%	6.6%	113.7%
